The campaign covered roughly 360,000 compounds. About 2,000 (0.56%) were called active. Another 2% or so got no clear call; they are omitted. The list comes from a sample in which actives are over-represented; it also holds similar structures and randomly drawn compounds. Unmarked numbers belong to inactive results. Rule as the data show it: active = activity change below about -65%; inconclusive = mostly about -30% to -63%; inactive = weaker than that.
Biological target: Homeobox protein SIX1 (Homo sapiens) + Protein phosphatase EYA2 (Homo sapiens) (UniProt Q15475+O00167)
Experiment: qHTS Assay for Inhibitors of the Six1/Eya2 Interaction
Details: AlphaScreen GST-Six1/His-Eya2 binding, biochemical; stronger effect = lower value
Description: Its expression is low or undetectable in normal adult breast tissue but the gene is over-expressed in 50% of primary breast tumors and 90% of metastatic lesions. […] Similar to Six1, Eya2 is also not expressed in most normal adult tissues, but is reexpressed in cancers. The Six1-Eya interaction is essential for proliferation during embryonic development, and both Six1 and Eya2 have been independently implicated in the same types of cancer. Because Six1 and Eya2 are embryonic genes with little expression in adult tissues, inhibitors of their expression/activity are likely to have limited side effects. Our goal is to identify inhibitors of the Six1/Eya interaction for potential cancer therapy. To this end, we have developed a homogenous AlphaScreen assay targeting the Six1/Eya interaction. We performed a large scale HTS of the Molecular Libraries Small Molecule Repository (MLSMR) to identify inhibitors of the Six1/Eya interaction as potential anti-cancer therapeutics. Compounds identified can also be used as chemical probes to better understand the biological functions of Six1 and Eya. NIH Chemical Genomics Center [NCGC] NIH Molecular Libraries Probe Centers Network [MLPCN] MLPCN Grant: DA033147 Assay Submitter (PI): Rui Zhao, University of Colorado Denver
The first step of the 5 uL AlphaScreen assay is to dispense assay buffer (50 mM Tris, pH 8.0, 300 mM NaCl, 0.05% BSA, 0.02% Tween 20, 1 mM TCEP) into a Greiner 1536 white solid bottom microtiter plate (789175-F). Five microliters is added to Column 1, 4 uL is added to Column 2 and 3 uL is added to Columns 3 through 48. A 5X protein solution (250 nM GST-Six1 protein + 500 nM His-tagged Eya2 protein) is mixed and 1 uL is dispensed to Columns 3-48. Using a 1536 pintool, 23 nL of compound is transferred to the assay plate. A solution of 5X AlphaScreen beads is mixed (50 ug/mL Glutathione linked donor beads + Nickel chelated acceptor beads) and 1 uL is dispensed to Columns 2-48. The assay plate is incubated for one hour, with a lid, at 37 deg C in the dark. The plate is read using a Perkin Elmer Envision using an AlphaScreen protocol.
% is scaled to controls: 0 for no effect and ±100 for the full control effect.

Homeobox protein SIX1 (Homo sapiens) + Protein phosphatase EYA2 (Homo sapiens), sequence (O00167 whole entry, looked up): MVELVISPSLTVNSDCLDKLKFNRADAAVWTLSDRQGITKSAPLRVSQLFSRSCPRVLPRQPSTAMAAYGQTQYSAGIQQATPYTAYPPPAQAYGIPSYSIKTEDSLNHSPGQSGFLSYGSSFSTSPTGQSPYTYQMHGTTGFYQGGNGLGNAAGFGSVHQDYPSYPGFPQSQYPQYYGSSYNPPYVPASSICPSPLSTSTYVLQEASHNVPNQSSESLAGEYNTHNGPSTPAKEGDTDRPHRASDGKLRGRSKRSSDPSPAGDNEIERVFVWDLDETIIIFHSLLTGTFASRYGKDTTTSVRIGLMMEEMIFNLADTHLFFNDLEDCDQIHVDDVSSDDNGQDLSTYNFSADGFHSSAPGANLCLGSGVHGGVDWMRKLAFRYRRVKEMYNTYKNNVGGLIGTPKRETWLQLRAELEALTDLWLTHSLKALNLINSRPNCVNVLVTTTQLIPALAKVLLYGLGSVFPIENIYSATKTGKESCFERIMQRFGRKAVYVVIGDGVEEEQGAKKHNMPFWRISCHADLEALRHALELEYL
Homeobox protein SIX1 (Homo sapiens) + Protein phosphatase EYA2 (Homo sapiens), sequence (Q15475 whole entry, looked up): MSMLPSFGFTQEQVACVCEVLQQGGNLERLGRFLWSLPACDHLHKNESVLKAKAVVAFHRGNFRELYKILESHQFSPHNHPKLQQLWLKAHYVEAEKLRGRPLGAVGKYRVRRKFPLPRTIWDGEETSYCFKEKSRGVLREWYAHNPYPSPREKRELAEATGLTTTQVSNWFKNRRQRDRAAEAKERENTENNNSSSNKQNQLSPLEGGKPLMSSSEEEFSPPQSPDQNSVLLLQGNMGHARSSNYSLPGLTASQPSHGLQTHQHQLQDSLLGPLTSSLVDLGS

Structure (SMILES) | activity change
O=c1[nH]c(=S)n(C2CC2)c(O)c1/C=N/N1CCOCC1 | -0.819%
Cc1cccc(-n2c(O)c(/C=N/N3CCOCC3)c(=O)[nH]c2=S)c1 | -2.01%
CCCCC(=O)N/N=C/c1c(O)n(CCC2=CCCCC2)c(=O)[nH]c1=O | -75.4% (active)
CCCCC(=O)N/N=C/c1c(O)n(-c2ccccc2)c(=O)[nH]c1=O | -83.5% (active)
COc1ccc(-n2nnnc2C(c2cccc3ccccc23)N2CCC(n3c(=O)[nH]c4ccccc43)CC2)cc1 (stereo not given) | -11.3%
COc1ccc(CCn2c(O)c(C=NC3CC3)c(=O)[nH]c2=O)cc1OC | -3.07%
COc1ccccc1-n1c(O)c(C=NC2CC2)c(=O)[nH]c1=O | 0.906%
COC(=O)C[C@H]1CC[C@H]2NC[C@@H](O)COC[C@@H]2O1 | 4.76%
O=C(N/N=C/c1c(O)n(Cc2ccccc2)c(=O)[nH]c1=O)c1ccccc1 | -70.8% (active)
CC(C)c1ccc(-n2c(O)c(/C=N/N3CCOCC3)c(=O)[nH]c2=S)cc1 | 5.13%
CCOC(=O)[C@]12Cc3cc(OC)ccc3[C@H]1N(C(C)C)C(=O)c1ccccc12 | -2.51%
COP(=O)(NS(=O)(=O)c1ccccc1)OC | 12.4%
O=c1[nH]c2ccccc2n1C1CCN(C(c2ccccc2)c2nnnn2Cc2ccccc2)CC1 (stereo not given) | -20.3%
O=c1[nH]c(=O)n(CCc2ccc(F)cc2)c(O)c1/C=N/N1CCCCC1 | 5.39%
CCC(C)n1c(O)c(/C=N/Nc2nc3c(c(=O)n(C)c(=O)n3C)n2C)c(=O)[nH]c1=S (stereo not given) | -86.1% (active)
O=C(NCC(c1cccnc1)N1CCN(c2ccccc2)CC1)Oc1ccccc1 (stereo not given) | -4.91%
CCOC(=O)[C@]12Cc3ccccc3[C@H]1N(C1CCCCC1)C(=O)c1cc(OC)ccc12 | -3.21%
O=C(N/N=C/c1c(O)n(C2CC2)c(=S)[nH]c1=O)c1ccccc1Cl | -80.8% (active)
O=C1NCN(c2ccccc2)C12CCN(C(c1cccs1)c1nnnn1C1CCCCC1)CC2 (stereo not given) | -13.5%
CC12CN3CC(C)(CN(C1)C3c1cccs1)C2 (stereo not given) | -7.54%
CC/C(=N\NC(=O)c1ccccc1O)c1c(O)n(Cc2ccccc2)c(=O)[nH]c1=O | -9.73%
CC[C@H]1CC2CN3CCc4c([nH]c5ccccc45)C(C(=O)OC)(C2)C13 (stereo not given in full) | -23.8%
CCC(=O)CC(c1ccc([N+](=O)[O-])cc1)c1c(O)c2ccccc2oc1=O (stereo not given) | 0.567%
CC1(C)Cc2c(C#N)c(N3CCNCC3)nc(-c3ccco3)c2CS1 | -3.88%
CCc1nnc(NS(=O)(=O)c2ccc(N=Cc3c(O)n(-c4ccccc4)c(=O)[nH]c3=O)cc2)s1 | 1.54%
O=C(N/N=C/c1c(O)n(C2CC2)c(=S)[nH]c1=O)c1ccccc1 | -88.6% (active)
C[C@]12CCC3C(CC[C@H]4[C@H](O)[C@H](O)CC[C@]34C)C1CC[C@@H]2O (stereo not given in full) | 0%
CC(C)c1ccc(OCC(=O)N2CCN(C)CC2)c(Br)c1 | -2.15%
CCCCC(=O)N/N=C/c1c(O)n(CC)c(=S)n(CC)c1=O | -9.7%
O=c1[nH]c(=O)n(Cc2ccccc2)c(O)c1/C=N/Nc1c(F)c(F)c(F)c(F)c1F | 1%

Source: PubChem BioAssay AID651725 (National Center for Advancing Translational Sciences (NCATS), 2012)
